Screens from PubChem BioAssay.
SKN-1 block: C. elegans SKN-1 inhibition | C. elegans VP596 Pgst-4::GFP/RFP ratio, acrylamide-induced, 24 h | inhibition, % at 21.8 µM | hit rate 0.49% among 360,000 | AID 624304;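 active means interference check ratio from 0.5 to 1.5 plus GFP to RFP signal ratio inhibition reaching or exceeding a fixed threshold, cut at about 30% in these data, passing the limit was not always enough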
GRIN3A LBD mod: modulates the human NR3A ligand-binding domain; Tm shift relative to glycine control, % at 25 µM; hit rate 2.5% among 340,000; NR3A LBD differential scanning fluorimetry, Tm shift; 0% = protein alone, 100% = glycine-bound protein;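 active means melting temperature shift of at least 10% of the positive control shift, at one fixed dose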
Vif inh: HIV Vif inhibition | hit rate 0.35% among 340,000 | HEK293T cells, Vif self-association by quenched fluorescence, imaging, 24 h | AID 602346 | inhibition, % at 7.49 µM; in the data active means inhibition above about 50%, passing the limit was not always enough
esBAF inh: inhibitors of esBAF chromatin remodeling in mouse ES cells; Bmi1-luciferase knock-in reporter, 24 h; 100% = twice the neutral-well signal; reporter increase, % at 12.5 µM; hit rate 2% among 350,000; in the data active means activation above about 40%;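 further: a rise in the Bmi1 reporter signal indicates esBAF inhibition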
NadD block: NadD (S. aureus) enzyme inhibition; AID 602399; inhibition, % at 20 µM; purified NadD enzyme, colorimetric absorbance read-out; hit rate 0.78% among 360,000; in the data active means inhibition above about 26%
SMARCA2 activ: activators of SMARCA2 function. MG213 cells, MMTV-luciferase reporter, dexamethasone, overnight. hit rate 1% among 370,000. activation, % at 9.1 µM; in the data active means activation above about 7.8%
Numbers stand for hits; – = inactive; ? = inconclusive; · = not tested or not shown. Hits are enriched below; roughly 5.2% of the tested compounds scored in any of these assays.

SMILES	SKN-1 block	GRIN3A LBD mod	Vif inh	esBAF inh	NadD block	SMARCA2 activ
O=C(Nc1nnc(-c2ccc(F)cc2)s1)c1ccco1	–	–	–	46.3	–	–
CCOc1cc(C(c2c(C)[nH][nH]c2=O)c2c(C)[nH][nH]c2=O)ccc1OS(=O)(=O)c1ccc(C)cc1	46	–	–	–	–	–
O=C(CSc1nc(-c2ccc(F)cc2)cs1)Nc1ccccn1	–	13	–	·	–	–
Cc1ccc(NC(=S)NC(=O)C2CCCC2)c(Br)c1	–	–	–	67	–	–
O=C(CCN1CCCCC1)N[C@H]1CC[C@H](CCNC(=O)c2cc(Cl)cc(Cl)c2)O[C@@H]1CO	·	·	·	–	·	·
CCC(=O)N1C[C@@H](C)[C@@H](OC)CN(C)C(=O)c2ccc(NC(=O)c3ccno3)cc2OC[C@@H]1C	·	·	·	–	·	·
Cc1ccc(S(=O)(=O)N(C)C[C@H]2Oc3c(NC(=O)C4CCOCC4)cccc3C(=O)N([C@@H](C)CO)C[C@H]2C)cc1	·	·	·	–	·	·
O=C(NCc1ccccc1Cl)c1ccc(S(=O)(=O)N2CCCC2)cc1	–	–	–	–	–	–
Cc1noc(C)c1S(=O)(=O)Nc1ccc2c(c1)CC(=O)N([C@H](C)CO)C[C@@H](C)[C@@H](CN(C)C(=O)Nc1ccc(C(F)(F)F)cc1)O2	·	·	·	–	·	·
CCc1cccc(NC(=O)Cn2cc3c(n2)CCCC3)c1	–	–	–	–	–	–
Cc1ccc(NC(=O)c2ncn(CC(=O)NCc3nc4ccccc4[nH]3)n2)cc1C	–	16.8	·	–	–	–
Cn1c(SCC(=O)NCc2cccs2)nnc1-c1ccncc1	–	–	59	–	–	–
C[C@@H]1CN([C@H](C)CO)C(=O)c2cccc(NC(=O)c3nc4ccccc4s3)c2O[C@H]1CN(C)C(=O)NC1CCCCC1	·	·	·	–	·	·
COCCNS(=O)(=O)c1ccc2c3c(cccc13)C(=O)N2C	–	–	?	–	–	–
O=C(Nc1cccc(Cl)c1)c1ccc(F)c(S(=O)(=O)NCc2ccc3c(c2)OCO3)c1	–	13	–	·	–	–
COc1cc(NC(=O)CSCC(=O)N(C)C2CCCCC2)cc(OC)c1	–	–	–	–	–	–
CCOC(=O)c1sc(NC(=O)C(C)(C)C)cc1C	–	–	·	57	–	–
O=C(CSCC(=O)NN=Cc1ccccc1O)NN=Cc1ccccc1O	–	26	–	–	–	–
CCC(=O)N1CC[C@@H]2[C@H](CO)Nc3ccc(C#Cc4ccccc4)cc3[C@@H]21	·	·	·	–	·	·
CCCNC(=O)N1[C@H](CO)[C@@H]2c3ccccc3N(C(=O)c3ccccc3)C[C@@H]21	·	·	·	–	·	·
CC(C)NC1=C(Cl)C(=O)c2ccccc2C1=O	–	–	63	–	–	–
Cc1noc(C)c1NC(=O)N1C[C@@H](O)COC[C@H]2O[C@H](CC(=O)NCC3CCCCC3)CC[C@@H]21	·	·	·	–	·	·
Oc1oc(-c2ccccc2)nc1C=NCc1ccccc1	–	–	?	55.9	–	–
COc1cc(-c2nnc(SCC(=O)c3ccc(C)cc3)o2)cc(OC)c1OC	–	11	–	–	–	–
C[C@@H]1CN([C@@H](C)CO)C(=O)Cc2cc(NC(=O)Nc3ccc4c(c3)OCO4)ccc2O[C@H]1CN(C)Cc1ccc(-c2ccccc2)cc1	·	·	·	–	·	·
SMILES	SKN-1 block	GRIN3A LBD mod	Vif inh	esBAF inh	NadD block	SMARCA2 activ
C#CCOCCOCCOCCNc1nc(N2CCN(C(=O)CCCCCCCCCCNC(=O)Cn3cc(CCCCCN)nn3)CC2)nc(N2CCN(C(=O)CCCCCCCCCCNC(=O)[C@H]([C@@H](C)CC)n3cc(CCCCCN)nn3)CC2)n1	–	28	–	–	–	·
O=C(Nc1ccc(-c2nc3ccccc3s2)cc1)C1=COCCO1	–	30	–	·	–	–
N#C/C(=N\Nc1ccc(Cl)c(Cl)c1)C(=O)C1CC1	–	12.0	–	·	–	–
COc1cccc(Nc2nc(-c3ccccc3)nc3ccccc23)c1	–	36.6	–	–	–	–
CO[C@H]1CN(C)C(=O)c2ccc(NC(=O)C3CC3)cc2OC[C@@H](C)N(C(=O)c2ccccc2F)C[C@H]1C	·	·	·	–	·	·
COc1ccc(-c2csc(NC(=O)CSc3nc(SC)ns3)n2)cc1	–	–	–	67	–	–
Cc1cc2cc(CN3C(=O)c4ccccc4C3=O)ccc2n1C	46.1	–	–	·	–	–
COc1ccc(-c2nc(NC(=O)c3nc4nccc(C)n4n3)sc2C)cc1	–	–	–	–	–	–
CCOc1ccc(/C=C2/SC(=S)N(CCC(=O)Nc3ccc(C(=O)O)cc3)C2=O)cc1	–	–	–	–	38	–
Cn1c(SCc2nc3ccccc3s2)nnc1-c1cccs1	–	–	–	?	–	–
Cc1cc(C(=O)Cn2nc(C(=O)O)c3ccccc3c2=O)c(C)n1-c1ccc(F)cc1	–	–	–	48	–	–
Cc1ccccc1OCC(=O)O/N=C(\N)Cc1ccc(Cl)cc1	–	–	–	·	–	–
Cc1ccc(NCc2ccccc2)cc1	–	–	–	·	–	–
CC(C)CC#Cc1ccc2c(c1)O[C@@H](CN(C)C(=O)c1cccc(F)c1)[C@@H](C)CN([C@H](C)CO)S2(=O)=O	·	·	·	–	·	·
CC(=O)c1c(C)[nH]c(C(=O)OCC(=O)c2c[nH]c3ccccc23)c1C	–	–	–	53	–	–
COc1ccc(NC(=O)CC2C(=O)N(C)C(=S)N2Cc2ccc3c(c2)OCO3)cc1 (stereo not given)	–	14.1	·	–	–	–
Cc1cccc(/C(N)=N/OC(=O)COc2ccccc2Cl)c1	–	–	–	·	–	–
Cc1ccc(OCC(=O)O/N=C(\N)c2ccncc2)c(C)c1	–	–	–	69	–	–
COc1cccc(S(=O)(=O)N2CC[C@H]3[C@@H](CO)N(C)c4ccc(C#Cc5cccnc5)cc4[C@H]32)c1	·	·	·	–	·	·
COC(=O)Cc1ccc(NC(=S)NCc2ccccc2Cl)cc1	–	–	–	·	–	–
c1ccc(CCNc2ncnc3c2cnn3-c2ccccc2)cc1	35.3	–	–	72.3	–	–
N#C/C(=C\c1ccc(OC(=O)c2ccc(Br)s2)cc1)c1nc2ccccc2[nH]1	–	26	–	·	–	–
Cc1noc(C)c1NC(=O)N(C)C[C@@H]1OCCCC[C@@H](C)Oc2ccc(NC(=O)Nc3ccccc3)cc2C(=O)N([C@@H](C)CO)C[C@@H]1C	·	·	·	–	·	·
CC(=O)Nc1ccc(C#Cc2ccc(NC(C)=O)cc2)cc1	–	28.9	–	–	–	–
COc1ccc(CC(=O)Nc2ccc(-c3nc4cc(C)ccc4o3)c(O)c2)cc1OC	35	–	–	–	–	–
CCCCOC(=O)Nc1ccc(S(=O)(=O)Nc2ccc([N+](=O)[O-])cc2)cc1	–	17	–	·	–	–
O=C(Nc1ccccc1)N1CCCC2CCCCC21 (stereo not given)	–	–	–	52	–	–
C[C@@H]1CN([C@@H](C)CO)C(=O)c2cccc(NS(=O)(=O)c3ccc(F)cc3)c2O[C@H]1CN(C)S(=O)(=O)c1cn(C)cn1	·	·	·	–	·	·
Brc1ccc2nc(-c3cccs3)c(NCC3CCCO3)n2c1 (stereo not given)	–	–	–	60	–	–
CCn1c(SCc2nc3ccccc3s2)nnc1-c1cccs1	–	–	–	50	–	–
